In PubChem BioAssay AID2284350 (EPA ToxCast) one finds outcome and AC50 data, which are given here for 5 compounds.

The structures appear in SMILES notation. Records with an inconclusive call do not appear. Active and inactive are the calls of the source. The calls were made as follows: active = hit-call score of the fitted dose curve at least 0.9, where 1 is the maximum; inconclusive = response in the unintended direction; inactive = score below 0.9.

For this experiment, the system named is zebrafish Peroxisome Proliferator-activated Receptor alpha (PPARa), gene 563298. Kind of experiment: ATG_zfPPARa_EcoTox2: Attagene TRANS-FACTORIAL EcoTox-2 HepG2 Assay for zebrafish Peroxisome Proliferator-activated Receptor alpha (PPARa). As for the experimental part:
ATG_EcoTox2 is a cell-based, multiplexed assay created by modifying the existing Attagene TRANS-FACTORIAL system to include a panel of nuclear receptors from some or all the following species: human (Homo sapiens), african clawed frog (Xenopus laevis), rainbow trout (Oncorhynchus mykiss), japanese medaka (Oryzias latipes), and zebrafish (Danio rerio). The ECOTOX2-FACTORIAL format uses HepG2, a human liver cell line, with measurements taken at 24 hours after chemical dosing in a 24-well plate. ATG_zfPPARa_EcoTox2 is one of 29 assay components calculated in the ATG_EcoTox2 assay. It is designed to make measurements of mRNA induction, a form of inducible reporter, as detected with fluorescence intensity signals by Reverse transcription polymerase chain reaction (RT-PCR) and Capillary electrophoresis technology.The assay endpoint ATG_zfPPARa_EcoTox2 was analyzed in the positive analysis fitting direction relative to DMSO as the negative control and baseline of activity. Using a type of inducible reporter, measures of mRNA for gain-of-signal activity can be used to understand the reporter gene at the transcription factor-level as they relate to the gene PPARa. Furthermore, this assay endpoint can be referred to as a primary readout, because this assay has produced multiple assay endpoints where this one serves a reporter gene function. To generalize the intended target to other relatable targets, this assay endpoint is annotated to the nuclear receptor intended target family, where the subfamily is non-steroidal.
Human liver HepG2 cells are transiently transfected with multiple reporter transcription units (MRTUs) in 6-well plates using FuGene 6 reagent (Roche; 3 ml FuGene/1 mg DNA). The MRTU constructs are regulated by a cis-regulating element (promoter). Each RTU expresses a GAL4-UAS that regulates the transcription of a nearby target reporter gene sequence. A major difference between the CIS and TRANS system is that in CIS activities of endogenous TFs are measured, whereas the TRANS assay evaluates changes in activities of exogenous, chimeric NR-Gal4 proteins. […] At the end of 24 hour incubation, total RNA was isolated using TriZol reagent (Invitrogen). The isolated RNA is then reverse-transcribed using oligo(dT) primer and Mo-MLV reverse transcriptase (Invitrogen) with DNAse I (Ambion) treatment for 30 min. The one-tenth of the produced cDNA was amplified by PCR using Taq DNA polymerase (Invitrogen) and two reporter sequence-specific primers. The PCR products were fluorescently labeled by primer extension with 6-arboxyfluorescein (6-FAM) 5'-labeled reporter sequence-specific primer (2 min at 95 C, 20 s at 68 C and 10 min at 72 C) and these products were digested with 5U of HpaI (New England Biolabs) for 2h at 37 C. The fragments were purified using Qiaquick PCR columns (Qiagen), analyzed on an ABI 3130xL genetic analyzer (Applied Biosystems) with peak positions identified by using a set of X-rhodamine (ROX)-labeled MapMarker1000 molecular weight standards (BioVentures). The raw capillary electrophoresis data was processed using Attagraph software (Attagene).
For the compound `O=S(=O)(O)C(F)(F)C(F)(F)C(F)(F)C(F)(F)C(F)(F)C(F)(F)F`, the compound was classed as inactive.

What is called AC50 is the concentration giving half of the maximal activity seen. Turning to `O=C(O)C(F)(F)C(F)(F)C(F)(F)C(F)(F)C(F)(F)C(F)(F)C(F)(F)F`, the AC50 was 52.7 µM (active).

For `CCCCOCN(C(=O)CCl)c1c(CC)cccc1CC`, the call was inactive.

In the case of `O=P(Oc1ccccc1)(Oc1ccccc1)Oc1ccccc1`, the compound was called inactive.

With `[Cl][Sn]([c]1ccccc1)([c]1ccccc1)[c]1ccccc1`, the outcome was inactive.
